About 3,000 (1%) of roughly 290,000 compounds were called active. No stated cut-off is given here; in the data, active means inhibition mostly above about 36% (no sharp cut-off); inactive means mostly below about 34%. For the sample, actives were picked, then their nearest neighbours and some compounds at random.
assay: NOD1 signaling inhibitors, primary screen, cell-based, luminescence, uHTS (AID 1578); details: NOD1-driven NF-kB luciferase reporter cells, at 4 µM, hits give high values;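 further: HEK-293T reporter cells stimulated with the NOD1 agonist gamma-tri-DAP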

inhibition, active:
COc1cc(/C=N/O)cc(Br)c1OS(=O)(=O)c1ccc(C)cc1 78%
COc1ccccc1N(C(=O)CCl)c1cn(C(C)=O)c2ccccc12 93%
Cc1[nH]n(-c2ccccc2)c(=O)c1/C=N/N1C(=O)c2ccc3c4c(ccc(c24)C1=O)CC3 90.8%
N#Cc1ccccc1NC(=O)c1ccc2c(Cl)c3c(nc2c1)CCCC3 66.5%
COc1ccc([N+](=O)[O-])c(S(=O)(=O)c2ccccc2)n1 61.7%
c1cc2[nH]snc2c2nc(C3CC3)nc12 63.2%
COc1ccc2[nH]c3c(c2c1)CC(C)NC3=O (stereo not drawn) 87%
CCOC(=O)CNC(c1ccccc1)c1cc(Br)ccc1NC(=O)CCN1CCOCC1 (stereo not drawn) 69.7%
COc1ccc(CS(=O)(=O)/C(Cl)=C(/Cl)C(=O)Nc2ccc(OC)nc2)cc1 78.4%
COc1ccc(-c2nsc3c(N4CCCCC4C)ncnc23)cc1 (stereo not drawn) 77.6%
Cc1nn(C)c(Nc2ccc(Br)cc2)c1Br 44.9%

inhibition, inactive:
O=C(Cc1c[nH]c2ccccc12)Nc1ccc(N2CCOCC2)cc1 -30.3%
Cc1cc(SCC(N)=O)nc(SCC(=O)c2ccccc2)n1 28.1%
CNc1ccccc1C(C)(C)c1cc(-c2cccc([N+](=O)[O-])c2)no1 -54.1%
Cc1ccc(C)c(OCC(=O)Nc2cccc(S(=O)(=O)NC3=NCCCCC3)c2)c1 -2.9%
Cc1c(CCO)c(=O)n2c([nH]c3ccccc32)c1C#N 1.6%
Cc1cccc(C=Nc2ccc3c4c(cccc24)CC3)c1O -17.9%
CCCCCc1cc(=O)oc2c(C(CCN3CCCCC3)c3ccc4c(c3)OCO4)c(OC)cc(OC)c12 (stereo not drawn) 2.9%
Cc1nn(Cc2c(F)c(F)c(F)c(F)c2F)c(C)c1NC(=O)c1c([N+](=O)[O-])c(C)nn1C 10.1%
CCOC(=O)N1CCN(C(=O)c2ccc3c(c2)sc2nc(-c4ccc(OC)cc4)cn23)CC1 -15.5%
O=C(OCCN1CCCCC1)c1cccc(F)c1 -21.9%
CC(C)n1c(O)c(N=NC(=O)CNC(=O)c2cccnc2)c2ccccc21 -19.7%
O=C(Nc1ncc([N+](=O)[O-])s1)c1cccc([N+](=O)[O-])c1 10.4%
FC(F)(F)c1ccc(C2NCCc3sccc32)cc1 (stereo not drawn) -38.2%
Cc1ccc(Sc2cc(NCCCO)c([N+](=O)[O-])c3nonc23)cc1 2.1%
Cc1nc2ccc(S(=O)(=O)NCC(=O)N3CCN(c4ccccn4)CC3)cc2s1 8.2%
O=C(O)CCc1ccc(-c2ccc(Br)cc2)n1Cc1ccco1 -8.6%
Cc1ccc(CN2CCN(Cc3cccn3-c3ccc(Cl)cn3)CC2CCO)o1 (stereo not drawn) -17.4%
COCC1CCN(C(=O)c2cc(COc3ccccc3SC)on2)C1 (stereo not drawn) -17.6%
COC(=O)Nc1ccc(N2CCOCC2)c(S(=O)(=O)N2CCOCC2)c1 -18%
Cc1cc(=O)oc(C)c1C(=O)NNC(=O)C1(C)CC1Br (stereo not drawn) -8.9%
COc1cc2c(cc1OC)CN(C(=O)CSc1nc(N)c(C#N)cc1C#N)CC2 6.8%
COC(=O)c1cccc(NC(=O)Cc2ccc(OC)cc2)c1C -11.4%
COc1ccc(-c2nc3c4ccccc4ccn3c2CN2CCCCC2)cc1OC -8.1%
CC(=O)N(C(C)=O)S(=O)(=O)c1ccc(N=NN2CCOCC2)cc1 -25.7%
CN(C)c1ccc(/C=C/c2cc[n+](C)cc2)cc1 25%
O=C(c1ccc(S(=O)(=O)Cc2cc(F)ccc2F)c([N+](=O)[O-])c1)N1CCCC1 5%
COc1ccc(-n2c(-c3ccc(Cl)cc3)c[n+]3c2CCc2ccccc2-3)cc1 20.5%
CCc1nc(C(N)=O)c2[nH]c(=O)n(-c3ccccc3F)c2n1 -17%
CC(C)c1cc(NC(=O)CSc2nnc(-c3ccccc3F)n2C)on1 18.2%
CCCc1n[nH]c2c1C(=O)C(C(=O)OC)C(C)(C)C2 (stereo not drawn) 11.5%
CCOC(=O)c1ccc(N2C(=O)c3n[nH]c(C)c3C2c2cccnc2)cc1 (stereo not drawn) 9.9%
COc1ccc(N/N=C(/N=Nc2nc(C)cc(=O)[nH]2)c2ccccc2)cc1 11.2%
CN1CCN(c2nc(-c3cccc([N+](=O)[O-])c3)nc3ccccc23)CC1 -0.7%
Cc1cccc(N2CCN(C(=O)c3cc(S(=O)(=O)N4CCOCC4)cn3C)CC2C)c1 (stereo not drawn) -17.7%
N#Cc1c(-c2ccccc2)cc(-c2ccccc2)nc1SCc1nnc(-c2ccccc2)o1 12.9%
Cc1ccc(O)c(C(=O)c2cc(C#N)c(=O)n(C(C)c3ccccc3)c2)c1 (stereo not drawn) -4.6%
CCNc1nc(NCC)n2c(SCC(=O)Nc3ccccc3[N+](=O)[O-])nnc2n1 -16.6%
COc1cc(NC(=O)CN(c2ccc(C)cc2)S(=O)(=O)c2c(C)noc2C)cc(OC)c1 -34.4%
CCOc1ccc2nc(SCC(=O)c3ccccc3)sc2c1 -38.9%
CN1c2ccsc2/C(=N/Nc2ccccc2)CS1(=O)=O -41.3%
CC(=O)C1=C(C)NC(C)=C(C(C)=O)C1c1ccccc1 -20.8%
Cc1nnc(NC(=O)Nc2cccc(Cl)c2)s1 -14.6%
CC1(C)CC(=O)C2=C(C1)OC(N)=C(C#N)[C@@]21C(=O)N(CC(N)=O)c2ccccc21 -14.4%
O=C1c2ccccc2NC(c2ccccc2F)N1NS(=O)(=O)c1ccccc1 (stereo not drawn) -13%
Cc1nnsc1S(=O)(=O)c1ccccc1 -10.8%
CCOC(=O)N1CCc2c(sc(NC(=O)C3=COCCO3)c2C(N)=O)C1 -29.7%
Cc1cc(Cl)ccc1NC(=S)NC1CCCC1 24%
Cc1cccc(N2CCN(c3ccc4cc(S(=O)(=O)N5CCCCC5)ccc4n3)CC2)c1C 25.6%
O=Cc1ccc(N2CCCC2)c([N+](=O)[O-])c1 -40.9%
O=C(CN1CCCC1=O)NC1(C(F)(F)F)NC(=O)N(Cc2ccccc2)C1=O (stereo not drawn) -22.8%
CCC(=O)Nc1c2c(nn1-c1ccc(OC)cc1)CSC2 -5.8%
Cc1ccc(C)c2c1sc(=NC(=O)CN1C(=O)CCC1=O)n2C 1.3%

— PubChem BioAssay AID1578 (Sanford-Burnham Center for Chemical Genomics, 2009)
